Assay outcomes: PubChem BioAssay, National Center for Advancing Translational Sciences (NCATS)
Hits are enriched below; roughly 4.6% of the tested compounds scored in any of these assays.
D1 antagonist = blocks dopamine activation of the human D1 receptor; P21728; HEK293 TREx D1 cells, calcium flux, dopamine EC80; active compounds read low; activity change, negative = inhibition, % at 10 µM; hit rate 3.2% among 360,000; AID 504652; in the data active = activity change below about -30%
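Cells carrying a force-coupled, tetracycline-inducible human D1 receptor report calcium flux. Each well gets a 10 s baseline, compound with 180 s monitoring, then an EC80 dopamine stimulus with a second 180 s kinetic read.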
TRHR ag = TRH receptor (human) agonism; P34981; TRHR cells, calcium flux fluo-8, FDSS agonist mode; activation, % at 2 µM; hit rate 0.18% among 360,000; AID 493084
Target sequence (P34981 whole entry, looked up): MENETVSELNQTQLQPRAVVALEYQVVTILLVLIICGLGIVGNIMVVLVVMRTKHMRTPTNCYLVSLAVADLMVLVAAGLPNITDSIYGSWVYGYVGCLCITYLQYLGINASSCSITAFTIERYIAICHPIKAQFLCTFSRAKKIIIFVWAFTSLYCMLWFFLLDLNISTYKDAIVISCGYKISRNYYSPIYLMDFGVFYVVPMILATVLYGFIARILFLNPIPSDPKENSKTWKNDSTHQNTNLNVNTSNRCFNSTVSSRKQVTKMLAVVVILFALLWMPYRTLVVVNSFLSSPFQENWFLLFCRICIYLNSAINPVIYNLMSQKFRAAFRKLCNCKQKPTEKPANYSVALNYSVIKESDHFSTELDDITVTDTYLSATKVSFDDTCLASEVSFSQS
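In this calcium-flux screen, cells bearing human TRHR are dye-loaded with fluo-8, baselined for 10 cycles, then exposed to library compounds; positive kinetic calcium responses during the agonist phase mark hits, with TRH as control.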
D1 ag = human D1 receptor agonism | hit rate 1% among 360,000 | P21728 | activation, % at 2 µM | HEK293 T-REx D1 cells, calcium flux, agonist mode | AID 504660
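Inducible HEK293 T-REx D1 cells, force-coupled to calcium signalling, were plated at 4000 cells/well with tetracycline and held overnight at 30 C. After no-wash calcium dye loading, compound-evoked calcium rise over 180 s flagged agonists.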
TRHR enhancer = allosterically enhances the human TRH receptor. P34981. TRHR cells, fluo-8 calcium fluorescence, EC20 TRH enhancement. enhancement, % at 2 µM. hit rate 0.66% among 360,000. AID 493056; in the data active = enhancement above about 30%
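Enhancer read-out: after compound pinning and an initial kinetic agonist-mode read, an EC20 of TRH (10 nM final) was injected and fluo-8 calcium signal (Ex 480/Em 530) followed at 1 s/cycle for 100 cycles in TRHR-expressing cells.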
D1 potentiator = human D1 dopamine receptor positive modulation; P21728; HEK293 TREx D1 cells, calcium flux, dopamine EC20 potentiation; hit rate 0.036% among 360,000; AID 504651; potentiation, % at 10 µM; in the data active = potentiation above about 30%
A number is an active result; . = inactive; / = not tested or not shown; ! = not confirmed by another sample. Rule as the data show it, unless noted: active = activation above about 30%; inactive = the rest.

SMILES | D1 antagonist | TRHR ag | D1 ag | TRHR enhancer | D1 potentiator
Cc1ccccc1CNC(=O)c1ccc(Cn2c(SCc3ccccc3)nc3cccnc32)cc1 | . | . | . | . | .
CN1CCN(c2ccc(-c3nc(-c4ccccc4)no3)cc2[N+](=O)[O-])CC1 | -38 | . | . | . | .
O=C(NNC(=O)c1cccc(Br)c1)Nc1ccc(Cl)cc1 | -37.2 | . | . | . | .
O=C(O)c1ccc(Nc2ncnc3c2cnn3Cc2ccccc2)cc1 | -46 | . | . | . | .
COc1ccc(NC(=O)c2c(-c3ccc(C)cc3)nnc3ccccc23)c(OC)c1 | . | . | . | . | .
CCN(CC)S(=O)(=O)c1ccc2c(c1)c(=O)c(C(=O)N1CCN(c3cc(C)ccc3C)CC1)cn2C | . | . | . | . | .
COc1ccc(/C=C2\C(=O)NC(=S)N2C(=O)c2ccc(F)cc2)cc1 | . | . | 112 | . | .
Cc1cccc(N2CCn3c2nc2c3c(=O)n(CCCc3ccccc3)c(=O)n2C)c1 | . | . | . | . | .
CCNc1ccccc1CP(=O)(c1ccccc1)c1ccccc1O (stereo not given) | . | . | 35 | . | .
COc1cccc(C)c1NC(=O)C(OC(=O)CNC(=O)c1ccccc1)c1ccccc1 (stereo not given) | . | . | . | . | .
CC(=O)c1ccc(NC(=O)C(C)OC(=O)C2CCN(c3ccc(C(F)(F)F)cn3)CC2)cc1 (stereo not given) | -30 | . | . | . | .
CCNC(=S)NNC(=O)c1cc(-c2ccc(OCC)cc2)nc2ccccc12 | -32.8 | . | . | . | .
Cc1ccc(NC(=O)COC(=O)Cn2c(C)csc2=O)cc1C | -35.0 | . | . | . | .
O=C(COc1nsnc1N1CCOCC1)N/N=C/c1ccccc1O | . | . | . | 32 | .
O=C(O)c1ccc(-n2c(/C=C/c3ccccc3)nc3ccccc3c2=O)cc1 | . | . | . | . | .
COc1cccc(-c2nnc(-c3cc4cc(Cl)ccc4oc3=O)o2)c1 | . | . | . | . | .
Cc1cc(C)cc(NC(=O)C(C)N2Cc3ccccc3C2=O)c1 (stereo not given) | . | . | . | . | .
COc1ccc(C(=O)CCN2CCN(c3ccccc3OC)CC2)cc1 | -46 | . | . | . | .
Cc1cccc(N(C)C(=O)C(Cc2ccccc2)NS(=O)(=O)c2cccc3nsnc23)c1 (stereo not given) | . | . | . | . | .
CCN(CC)c1ccc(/C=C(/C#N)C(=O)NC(C)C)o1 | . | . | 57.3 | . | .
COc1ccc(N(CC(=O)Nc2ccc(C)cn2)S(=O)(=O)c2c(C)noc2C)cc1 | -80 | . | . | . | .
CCOCCCNC(=O)C1CCN(Cc2ccc(OCc3ccccc3)c(OC)c2)CC1 | . | . | . | . | .
CC(C)c1ccc(Nc2ncnc3c2nc2n3CCCC2)cc1 | . | . | . | . | .
O=C(Nc1ccc(Cl)cc1)Nc1cc([N+](=O)[O-])ccc1F | -37 | . | . | . | .
COc1cc(/C=C/C(=O)CC(=O)/C=C/c2ccc(O)c(OC)c2)ccc1O | -58.7 | 106.8 | 333.6 | . | .
SMILES | D1 antagonist | TRHR ag | D1 ag | TRHR enhancer | D1 potentiator
CC(=O)c1cccc(NC(=O)NCc2ccc3c(c2)OCO3)c1 | . | . | . | . | .
Cc1nc2c(-c3ccccc3)c(C)nn2c(C)c1CCC(=O)NCc1ccco1 | -43 | . | . | . | .
COc1ccc(C(=O)O)cc1NC(=S)NC(=O)/C=C/c1ccc(C(C)C)cc1 | . | . | . | 32 | .
CCOC(=O)N1CCN(C(=O)c2noc3c2COc2ccccc2-3)CC1 | -30.8 | . | . | . | .
COc1ccc(CNC(=O)Cc2c(C)c3cc4c(C)coc4c(C)c3oc2=O)cc1 | . | . | . | . | .
OC(COc1ccccc1)CN1CCN(Cc2ccc3c(c2)OCO3)CC1 (stereo not given) | . | . | . | . | .
Cc1cc(C)c2c(CC(=O)N(Cc3ccccc3)C3CCS(=O)(=O)C3)coc2c1 (stereo not given) | . | . | . | . | .
O=C(NCc1ccc(F)cc1)c1ccc2c(=O)n3c(nc2c1)CCCCC3 | . | . | . | . | .
Cc1[nH]c(=O)nc(SCc2ccc(Cl)c(Cl)c2)c1C#N | . | . | . | . | .
CC(C)c1ccc(C2C3=C(CC(c4ccco4)CC3=O)Nc3nc(C(F)(F)F)nn32)cc1 (stereo not given) | . | . | . | . | .
Cc1oc(-c2ccc(Cl)cc2)nc1CN1CCC(C(=O)NCCCN2CCCC(C)C2)CC1 (stereo not given) | -30 | . | . | . | .
C=CCN=C1N[C@@H](c2ccc(Br)cc2)C(C(=O)OC)=C(C)N1Cc1ccccc1 | . | . | 31.2 | . | .
COCC(C)n1c(C)cc(C(=O)COC(=O)c2n[nH]c3ccccc23)c1C (stereo not given) | -48.5 | . | . | . | .
CCC(=O)c1ccc(OCC(=O)OCC(=O)NCCC2=CCCCC2)cc1 | -31 | . | . | . | .
c1ccc(Nc2ccnc(Nc3ccccc3)n2)cc1 | -34 | . | . | . | .
CC(C)c1ccc(NC(=O)c2cn(C3CCCC3)c(=O)c3c2c2ccccc2n3C)cc1 | . | . | . | . | .
COCC(C)N1CCC(Oc2cccc(C(=O)NCCc3ccccc3)c2)CC1 (stereo not given) | -39.0 | . | . | . | .
OC1CCN(Cc2cn(Cc3ccccc3)nc2-c2cc3ccccc3o2)CC1 | -31 | . | . | . | .
COC(=O)c1cc(-c2ccccc2)c2c(=O)n(C)c(=O)n(C)c2n1 | . | . | . | . | .
CC(=O)c1c(C)[nH]c(C(=O)Nc2cccc(S(=O)(=O)N(C)c3ccccc3)c2)c1C | -44.4 | . | . | . | .
CCCc1cc(=O)[nH]c(SCC(=O)Nc2nc3ccc(OCC)cc3s2)n1 | . | . | . | . | .
COc1cccc(-c2c(C(=O)N/N=C/c3cccs3)nnn2-c2nonc2N)c1 | . | . | 61 | . | .
NCCCC(=O)N1c2ccccc2Sc2ccc(Cl)cc21 | . | . | . | . | .
CCOCCCNC(=S)N1CCN(c2nc(-c3ccccc3)cs2)CC1 | . | . | . | . | .
O=C1NC(=S)N(C(=O)c2ccc(F)cc2)/C1=C/c1ccccc1 | . | . | 80 | . | .
SMILES | D1 antagonist | TRHR ag | D1 ag | TRHR enhancer | D1 potentiator
CCOc1ccc(NS(=O)(=O)c2ccc3[nH]c4c(c3c2)CCCCC4)cc1 | . | . | . | . | .
CCOC(=O)c1sc(NC(=O)c2c(C)nn(Cc3ccccc3)c2C)cc1C | -45 | . | . | . | .
COc1cccc(OCc2ccc(Cl)cc2)c1C#N | -51 | . | . | . | .
COc1ccc(-n2c(COc3cccc4ccccc34)nnc2SCC(=O)NCc2ccco2)cc1 | -33.8 | . | . | . | .
O=C(NC(=S)Nc1ccc(N2CCCCC2)cc1)c1cccs1 | . | . | . | . | .
Cc1cc(C(=O)NCc2ccccc2C)c2c(C)nn(-c3cccc(F)c3)c2n1 | -46 | . | . | . | .
Cc1ccc(NC(=O)C2CCC(CNS(=O)(=O)c3ccc4c(c3)CCCC(=O)N4)CC2)cc1F (stereo not given) | . | . | . | . | .
